Screening results: PubChem, National Center for Advancing Translational Sciences (NCATS)
This is one part of a sample in which hits are shown more often than they occur.
ALOX12 inh – blocks human arachidonate 12S-lipoxygenase; P18054; purified 12hLO, xylenol orange hydroperoxide absorbance; Potency, µM (top dose mostly 108 µM), for the others: at the top dose activity change, negative = inhibition, usual class: inhibitors; 1.1% of 580,000 active; AID 1671190; also: potency is read from the fitted curve at half-maximal effect
Target sequence (P18054 whole entry, looked up): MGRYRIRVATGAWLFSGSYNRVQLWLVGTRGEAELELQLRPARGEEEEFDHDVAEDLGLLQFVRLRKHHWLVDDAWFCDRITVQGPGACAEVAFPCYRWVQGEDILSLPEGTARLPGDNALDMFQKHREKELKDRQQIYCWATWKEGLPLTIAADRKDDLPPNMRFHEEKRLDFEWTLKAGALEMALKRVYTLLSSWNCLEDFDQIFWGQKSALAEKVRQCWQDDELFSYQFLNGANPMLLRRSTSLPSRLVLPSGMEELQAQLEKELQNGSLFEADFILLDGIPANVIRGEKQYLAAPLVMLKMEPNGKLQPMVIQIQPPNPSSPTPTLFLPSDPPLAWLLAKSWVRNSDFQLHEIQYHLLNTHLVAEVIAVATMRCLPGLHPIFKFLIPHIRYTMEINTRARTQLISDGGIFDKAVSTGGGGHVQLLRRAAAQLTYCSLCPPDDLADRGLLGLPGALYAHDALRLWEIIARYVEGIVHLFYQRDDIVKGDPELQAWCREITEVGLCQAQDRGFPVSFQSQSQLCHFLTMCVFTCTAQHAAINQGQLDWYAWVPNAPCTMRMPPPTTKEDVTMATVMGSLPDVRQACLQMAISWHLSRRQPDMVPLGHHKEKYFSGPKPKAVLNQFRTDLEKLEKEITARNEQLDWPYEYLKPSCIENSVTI
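Purified human 12hLO at 150 nM in 25 mM Hepes, 0.01% Triton X-100, pH 7.0, preincubated 15 min at room temperature with compound. Reaction started with 40 uM arachidonic acid, 30 min at room temperature. Hydroperoxide measured by Fe-xylenol orange, 573/405 nm absorbance ratio.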
HT1080 IDH1KD tx – toxicity to HT-1080 IDH1 knockdown cells (counter line). HT-1080 IDH1 knockdown viability, ATP luminescence, 48 h. Potency, µM (series often up to 46.1 µM), for the others: at the highest dose activity, negative = toxicity, usual class: cytotoxic. 2% of 360,000 active;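 also: potency is read from the fitted curve at half-maximal effect; 0% = DMSO wells and -100% = cell-free medium wells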
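Knockdown cells (IDH1KD HT-1080) received compounds 2 h after plating at 750 cells/well and were kept 48 h at 37 °C in 5% FBS RPMI. A CellTiter-Glo luminescence read gave % activity for curve fitting.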
TDP1 cell CPT – growth inhibition of DT40 Tdp1-/-;hTDP1 cells with camptothecin (screen for TDP1 inhibitors). chicken DT40 Tdp1-/-;hTDP1 cells + 20 nM CPT, ATP luminescence, 48 h. Potency, µM (top dose mostly 46.2 µM), for inactives: at the highest dose activity change, negative = growth inhibition, most hits filed as inhibitors. 12% of 420,000 active; also: potency is read from the fitted curve at half-maximal effect; nearly all actives have a fitted effect of over 55% in size
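Chicken DT40 Tdp1-/- cells stably complemented with human TDP1 were seeded at 400 cells/well in medium containing 20 nM camptothecin, exposed to pin-transferred compounds, and grown at 37 °C for at least 48 hr. Viability was read as ATP luminescence.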
IL-1B inflam inh – inflammasome signaling inhibition, IL-1 beta readout; activity change, % at 57.5 µM; 4.7% of 360,000 active; THP-1 LPS/ATP IL-1B secretion, AlphaLISA, 16 h; active compounds read low; in the data active = activity change below about -50%; inconclusive = mostly about -30% to -49%
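Secreted IL-1B measured by AlphaLISA bead assay after 16 h compound exposure of THP-1 cells; compounds (final up to 57.5 uM) added 1 h before LPS (250 ng/mL) and ATP (1.25 mM) stimulation; lower signal means less secretion.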
DT40 TDP1 no CPT – qHTS for Inhibitors of human tyrosyl-DNA phosphodiesterase 1 (TDP1): qHTS in cells in absence of CPT | 15% of 420,000 active | Potency, µM (doses to about 46.2 µM), inactives show at the highest dose activity change, negative = growth inhibition, actives largely listed as inhibitors | AID 686978, 2013 | DT40 Tdp1-/- hTDP1 cells, no CPT, ATP luminescence, 48 h; also: potency is read from the fitted curve at half-maximal effect; nearly all actives have a fitted effect of over 55% in size
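DT40 Tdp1-/-;hTDP1 cells, no CPT (DMSO vehicle only), 400 cells/well; compounds pin-transferred; ≥48 hr, 37 °C; CellTiter-Glo 30 min RT dark, luminescence read.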
HT1080NT lethal – kills 2HG-producing HT-1080-NT fibrosarcoma cells. HT-1080-NT fibrosarcoma viability, CellTiter-Glo ATP luminescence, 48 h. Potency, µM (top dose mostly 46.1 µM), for inactives: at the highest dose activity, negative = less viability, usual class: cytotoxic. 1.6% of 360,000 active. AID 686970;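 also: NT is the 2HG producing partner of a matched IDH1 knockdown line; potency is read from the fitted curve at half-maximal effect; 0% = DMSO-treated cells and -100% = media-only wells without cells; nearly all actives have a fitted effect of over 55% in size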
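HT-1080-NT; 750 cells/well; 5% FBS RPMI; 48 h compound, 37 degrees C; CellTiter-Glo luminescence; curve fitting and curve-class assignment.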
An asterisk follows results filed as active; ? = inconclusive; . = no result shown; [ ] = remark or other dose. Unless noted, calls follow the shape of the dose curve; as a rule, active = well fitted curve in the direction sought with a large enough effect; inconclusive = small, poorly fitted or top-dose-only effect, or another doubt; inactive = no such curve, though single readings can be large; an effect the other way counts as inactive or inconclusive. Unless noted, % is scaled to controls: 0 for no effect and ±100 for the full control effect.

SMILES | ALOX12 inh | HT1080 IDH1KD tx | TDP1 cell CPT | IL-1B inflam inh | DT40 TDP1 no CPT | HT1080NT lethal
Cc1ccc(C)c(S(=O)(=O)N2CCCC2c2nc3ccccc3[nH]2)c1 (stereo not drawn) | -4% | . | . | . | . | .
COc1ccc(Cc2nn3c(-c4ccccc4Br)nnc3s2)cc1 | 20% | 1%[9.24 µM] | ? | -85* | ? | -26%
Cc1ccc2[nH]c(O)c(N=NC(=O)CCc3ccccc3)c2c1Br | -4% | 3% | 16µM* | -88* | ? | -6%
CC(=O)c1ccc2c(c1)C1C=CCC1C(c1cc3c(cc1Br)OCO3)N2 (stereo not drawn) | ? | 3.7µM* | 3.7µM* | 97 | 4.6µM* | 5.8µM*
C/C(CC(=O)Nc1ccc(OCc2ccccc2)cc1)=N\NC(=O)C(=O)Nc1ccc(C)c(Cl)c1 | 15% | ? | ? | 6 | 18µM* | 18µM*
COc1cccc(C(=O)NCC(=O)N(C)CC(=O)Nc2cccc(F)c2)c1 | -29% | . | . | . | . | .
Cc1onc(-c2ccccc2)c1C(=O)NNC(=O)c1ccccc1Br | 5% | 10% | -6% | -14 | 2% | 10%
COc1ccc(C(=O)c2sc3nc(-c4ccccc4)ccc3c2N)cc1 | . | -23% | -54% | -26 | -53% | 4%
CCN(CC)c1cc(C)c2cc(NC(=O)c3cc(OC)cc(OC)c3)ccc2n1 | -16% | . | ? | . | ? | .
CCc1ccc(-c2nn(C)c(=O)c3c2CCCC3)cc1S(=O)(=O)Nc1ccccc1 | 0% | . | . | . | . | .
Cc1ccccc1C1CCCN1C(=O)c1cc(-c2cccs2)on1 (stereo not drawn) | -26% | . | . | . | . | .
COc1ccc(C(C)=O)cc1COc1cccnc1[N+](=O)[O-] | -10% | ? | ? | -2 | 16µM* | -20%
CCc1cc(C(=O)Nc2ccc(OC)nc2)sc1C | ? | 10% | 3% | 0 | -17% | 4%
Cc1ccc(C)c(N2CCN(CCCNC(=O)Cn3cccc3C(=O)c3ccccc3C)CC2)c1 | 221% | 23µM* | 2.6µM* | -114* | 2.6µM* | 23µM*
O=C(Nc1ccc(O)cc1)c1cc2n(n1)C(C(F)(F)F)CC(c1ccco1)N2 (stereo not drawn) | 0% | ? | 9.2µM* | 12 | 7.3µM* | ?
O=C(C1CCCN(S(=O)(=O)c2ccc(F)cc2)C1)N1CCCCC1 (stereo not drawn) | -2% | 7% | -15% | 32 | 23µM* | 7%
CSc1ncc(CN2CCc3c([nH]c4ccccc34)C2C(C)(C)C)cn1 (stereo not drawn) | -16% | 2% | ? | 6 | 23µM* | 0%
O=C(CCc1ccccc1)N1C[C@@H](CO)[C@H](c2ccncc2)C1 | 11% | . | . | . | . | .
Cc1cc(C)c(C)c(SC(C(N)=O)c2ccccc2)c1C (stereo not drawn) | -3% | . | . | . | . | .
Nc1nc(Cl)c(C=O)c(N2CCCCC2)n1 | -9% | ? | 0% | -95* | -2% | ?
CCCn1c(Sc2ccccc2)nc2c1c(=O)[nH]c(=O)n2C | 23% | . | . | . | . | .
CCOc1ccc(-c2cn3ccccc3n2)cc1[N+](=O)[O-] | -14% | 16µM* | ? | 9 | ? | 15µM*
CCN(c1ccc(NC(=O)CSc2ncnc3ccccc23)cc1)C(C)C | -12% | . | . | . | . | .
O=C(Cn1cnc2ccc(Cl)cc2c1=O)N(C1CCCC1)C1CCS(=O)(=O)C1 (stereo not drawn) | -1% | . | . | . | . | .
O=C(CSCc1ccc(Br)cc1)Nc1ccccc1C(=O)N1CCOCC1 | 467% | 13% | ? | 6 | 16µM* | 3%
SMILES | ALOX12 inh | HT1080 IDH1KD tx | TDP1 cell CPT | IL-1B inflam inh | DT40 TDP1 no CPT | HT1080NT lethal
CCN(CC)S(=O)(=O)c1ccc(=O)n(Cc2noc(CC(C)C)n2)c1 | 7% | . | . | . | . | .
CC(=O)N1CCOc2ccc(S(=O)(=O)NCC3CCC(C(=O)Nc4ccc(C)cn4)CC3)cc21 (stereo not drawn) | -15% | -15% | 15µM* | -8 | 13µM* | -27%
CCN(C(=O)COC(=O)CCC(=O)c1ccc(Cl)cc1)c1c(N)n(Cc2ccccc2)c(=O)[nH]c1=O | 154% | -4% | 18µM* | -7 | 23µM* | 3%
COc1ccc(C)cc1S(=O)(=O)N1CCN(S(=O)(=O)c2cc(C)ccc2OC)CC1 | 0% | 1% | -13% | -4 | -15% | -1%
CC(=O)c1cccc(NS(=O)(=O)c2ccc(N/C=C\C(=O)c3ccc(C)cc3)cc2)c1 | 0% | ? | ? | 13 | 3.7µM* | ?
O=C(CC1(C(=O)O)CCCCCC1)Nc1ccccc1NS(=O)(=O)c1ccc(F)cc1 | 15% | . | . | . | . | .
Cc1ccc(C(=O)N2CCC3(CC2)NC(=O)N(c2ccc(F)cc2)N3)s1 | 2µM* | . | . | . | . | .
CC1=C(c2ccc(F)cc2)S(=O)(=O)NC1=NCc1ccccc1Cl | ? | . | -23% | . | -30% | .
CNC(=O)NC(=O)CN(C)Cc1ccc(C(=O)NC2CC2)cc1 | 68% | . | . | . | . | .
CCCCN(CC)CC(=O)Nc1cccc2ncccc12 | -6% | . | . | . | . | .
COCCCNC(=O)C1CC(=O)N(CCc2c[nH]c3ccc(C)cc23)C1 (stereo not drawn) | 15% | . | . | . | . | .
CN1CCN(c2oc(COc3ccccc3F)nc2C#N)CC1 | 38% | . | . | . | . | .
Clc1ccc(-c2nc(NCCN3CCOCC3)c3ccccc3n2)cc1 | ? | ? | ? | -61* | ? | ?
COc1cc(OC)c2c(-c3ccccc3)cc(=O)oc2c1C(CCN1CCOCC1)c1ccc2c(c1)OCO2 (stereo not drawn) | ? | ? | 15µM* | -15 | ? | 23µM*
CCC(C)C(=O)Nc1nc(C)c(-c2csc(Nc3cc(Cl)ccc3OC)n2)s1 (stereo not drawn) | -24% | -10% | 15µM* | 7 | 10µM* | -3%
CCc1cccc(NC(=O)C23CC4CC(CC(C4)C2)C3)c1 | 59% | . | . | . | . | .
Cc1c(C(=O)N2CCCCC2)c(S(=O)(=O)NCc2ccccc2Cl)c(C)n1C | -29% | 10% | 23µM* | 0 | ? | 3%
COC(=O)c1ccc(NC(=O)c2nc(-c3ccc(Cl)cc3)n3c2CCCCC3)cc1 | 1% | . | 0.73µM* | . | 0.82µM* | .
COc1ccccc1NS(=O)(=O)c1cc(NC(=O)C2CCCC2)ccc1N1CCOCC1 | -28% | -5% | 15µM* | -24 | ? | -4%
O=C(C1CCCC1)N1CC2(CCCN2CC2CC2)Cc2ccccc21 (stereo not drawn) | 5%[6.33 µM] | . | . | . | . | .
Cc1cccc(NC(=S)N2CCC(c3nc4ccccc4o3)CC2)c1 | ? | 8% | ? | -6 | 29µM* | 11%
O=C1c2ccccc2NC(c2cnc3ccccc3n2)N1c1ccccc1 (stereo not drawn) | -14% | . | . | . | . | .
CCOC(=O)N(C)c1c(CC)nc2c(OCc3cc(Cl)cc(Cl)c3)cccn12 | 2% | ? | ? | ? | 21µM* | ?
COc1ccc(-n2c(C)cc(C(=O)Cn3nnc4ccccc4c3=O)c2C)cc1 | 9% | ? | 21µM* | 0 | 21µM* | ?
